Bioassay records from PubChem.
HT1080NT lethal: qHTS for induction of synthetic lethality in tumor cells producing 2HG: qHTS for the HT-1080-NT fibrosarcoma cell line; HT-1080-NT fibrosarcoma viability, CellTiter-Glo ATP luminescence, 48 h; Potency, µM (titrated, usually from 46.1 µM), actives largely listed as cytotoxic; hit rate 1.6% among 360,000; AID 686970, 2013;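 further: NT is the 2HG producing partner of a matched IDH1 knockdown line; nearly all actives have a fitted effect of over 55% in size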
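Viability of the 2HG-overproducing fibrosarcoma line after 48 hours of compound exposure at 37 degrees C was determined by luminescence with CellTiter-Glo, and concentration-effect curves were then fitted and categorized.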
HT1080 IDH1KD tx: qHTS for induction of synthetic lethality in tumor cells producing 2HG: qHTS for the HT-1080-IDH1KD cell line; HT-1080 IDH1 knockdown viability, ATP luminescence, 48 h; Potency, µM (highest dose often 46.1 µM), most hits filed as cytotoxic; hit rate 2% among 360,000
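Cytotoxicity counter-line: IDH1KD HT-1080, 48 h, CellTiter-Glo. Curves classed by r2, magnitude and activity.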
DT40 TDP1 CPT: qHTS for Inhibitors of human tyrosyl-DNA phosphodiesterase 1 (TDP1): qHTS in cells in presence of CPT | chicken DT40 Tdp1-/-;hTDP1 cells + 20 nM CPT, ATP luminescence, 48 h | Potency, µM (highest dose often 46.2 µM), most hits filed as inhibitors | hit rate 12% among 420,000; further: nearly all actives have a fitted effect of over 55% in size
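Chicken DT40 Tdp1-/- cells stably complemented with human TDP1 were seeded at 400 cells/well in medium containing 20 nM camptothecin, exposed to pin-transferred compounds, and grown at 37 °C for at least 48 hr. Viability was read as ATP luminescence.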
KB-3-1 cytotox: qHTS assay for MDR1-selective chemotherapeutics: Primary screen using the parental adenocarcinoma cell KB-3-1; KB-3-1 viability, CellTiter-Glo ATP luminescence, 72 h; Potency, µM (highest dose often 46.1 µM), most hits filed as cytotoxic; hit rate 1.4% among 400,000; further: nearly all actives have a fitted effect of over 60% in size
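Cells are dispensed, compounds pinned in, plates held at 37 °C for 72 h, then CellTiter-Glo is added and luminescence read after 10 minutes. Cell line: parental KB-3-1 in phenol-red-free DMEM, 10% FBS.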
KB-V1 MDR tox: qHTS assay for MDR1-selective chemotherapeutics: Primary screen using the drug-selected MDR subline cells KB-V1; KB-V1 MDR cells viability, CellTiter-Glo, 72 h; Potency, µM (highest dose often 46.1 µM), actives largely listed as cytotoxic; hit rate 3.4% among 400,000; AID 1347076, 2019; further: nearly all actives have a fitted effect of over 60% in size
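Cytotoxicity via CellTiter-Glo luminescence after 72 h compound exposure at 37 degrees C. Cells: drug-selected KB-V1 line, DMEM phenol-red free plus 10% FBS. Compounds tested at multiple concentrations; normalized data fitted to concentration-effect curves.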
TDP1 cell noCPT: qHTS for Inhibitors of human tyrosyl-DNA phosphodiesterase 1 (TDP1): qHTS in cells in absence of CPT. DT40 Tdp1-/- hTDP1 cells, no CPT, ATP luminescence, 48 h. Potency, µM (top dose mostly 46.2 µM), most hits filed as inhibitors. hit rate 15% among 420,000. AID 686978, 2013; further: nearly all actives have a fitted effect of over 55% in size
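Growth of hTDP1-complemented DT40 Tdp1-knockout cells is measured by ATP luminescence after at least 48 hr compound exposure at 37 °C, with DMSO substituting for the 20 nM CPT used in the parallel screen.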
A number is an active result; . = inactive; ? = inconclusive; / = no result shown; [ ] = dose if it differs, or a comment. Shown are actives, neighbours in structure and some others; about 19% of the full set was active somewhere. The call rests on the fitted dose curve; in most records, active means well fitted curve in the direction sought with a large enough effect; inconclusive means small, poorly fitted or top-dose-only effect, or another doubt; inactive means no such curve, though single readings can be large; an effect the other way counts as inactive or inconclusive.

SMILES	HT1080NT lethal	HT1080 IDH1KD tx	DT40 TDP1 CPT	KB-3-1 cytotox	KB-V1 MDR tox	TDP1 cell noCPT
Cc1cc(CNC(=O)C(C)Cc2ccccc2)nn1C (configuration not stated)	.	.	.	.	.	.
C#CCn1cc2c(c1-c1ccccc1)c(=O)n(C)c(=O)n2C	.	.	16µM	.	.	21µM
CCSc1nnc(-c2cccc(S(=O)(=O)N(C)C)c2)n1-c1cc(OC)ccc1OC	.	.	14.1µM	.	.	?
COc1ccc(C(=O)N2CC(=O)Nc3ccc(F)cc3C2c2ccc(F)cc2)c(OC)c1 (configuration not stated)	/	/	?	.	.	?
CC(C)C(=O)Nc1ccc2nc(SCC(=O)N3CCOCC3)sc2c1	/	/	.	/	/	?
CC1(C(=O)NS(=O)(=O)c2ccccc2Cl)CCN1C(=O)c1ccccc1 (configuration not stated)	?	.	.	.	.	.
CCOC(=O)C1(C)CCN1C(=O)COc1ccc(C(C)(C)C)cc1 (configuration not stated)	.	.	21µM	.	.	21µM
COCCNC(=O)C1(C)CCCN(Cc2ccc(C)c3ccccc23)C1 (configuration not stated)	.	.	21µM	.	.	16µM
COC(=O)C1=NN(C(=O)c2ccccc2)C(C)(O)C1 (configuration not stated)	.	?	?	.	.	23µM
FC(F)(F)c1nc2nc(Cl)c(Cl)nc2[nH]1	.	.	?	?	.	20.6µM
CCOc1ccc(Nc2nc(NCC3CCCO3)c3ccccc3n2)cc1 (configuration not stated)	18.4µM	?	25.9µM	?	?	2.91µM
Cc1nnc2ccc(N3CCCCC3)nn12	.	.	.	.	.	.
O=C(CN1C(=O)NC2(CCCCCCC2)C1=O)NCc1ccc(Cl)cc1	.	.	.	.	.	.
O=C(CCN1CCN(C(=O)c2ccccc2)CC1)c1ccc(Br)cc1	?	.	7.31µM	.	?	8.2µM
CC(NC(=O)c1c2c(nc3ccccc13)C(=O)N(C1CCCCC1)C2)c1ccccc1 (configuration not stated)	/	/	16µM	.	.	18µM
COc1ccc(S(=O)(=O)n2cccc2)c(OC)c1	.	.	.	.	.	.
O=S1(=O)CC(N2CCN(CCO)CC2)CN1Cc1cn(Cc2ccc(C(F)(F)F)cc2)nn1 (configuration not stated)	.	.	.	.	.	.
COc1ccc(NC(=O)CSc2nnc3n2CCCCC3)cc1OC	?	.	.	.	.	0.21µM
Cn1cc(/C=C/C(=O)c2ccccc2)c2ccccc21	.	.	.	.	?	?
Cn1c(SCc2ccccc2)nnc1-c1c[nH]c2ccccc12	.	.	?	.	.	?
Cn1cc(-c2cc3n(n2)CCC(=O)N3CCCC(=O)Nc2ccc(F)cc2F)c2ccccc21	/	/	?	.	.	?
CNc1cccc(-c2ccccc2CO)n1	.	.	.	.	.	.
COC(=O)c1cc(CNC(=O)c2ccccc2)cc(NC(=O)c2ccccc2OC)c1	/	/	.[9.04 µM]	/	/	?
Cc1ccc(-n2nnnc2SCC(=O)N2CCc3ccccc3C2)cc1	.	.	.	.	.	.
CCOc1ccc(CNC(=O)CCc2cn(C)c3ccccc23)cc1OC	.	.	.	.	.	.
SMILES	HT1080NT lethal	HT1080 IDH1KD tx	DT40 TDP1 CPT	KB-3-1 cytotox	KB-V1 MDR tox	TDP1 cell noCPT
CC12c3ccccc3C(c3ccccc31)C1C(=O)N(Cc3cccnc3)C(=O)[C@H]12 (some centres not stated)	.	.	18µM	.	.	?
c1coc(CNc2c3c(nc4ncnn24)CCCC3)c1	.	.	?	.	.	.
CCOc1ccccc1N(CC(=O)NCCSc1ccccn1)S(=O)(=O)c1ccccc1	.	.	?	.	?	?
Cc1ccc(OCc2cc(C(=O)N3CCCCCCC3)no2)cc1C	.	.	.	.	.	.
Cc1ccc(S(=O)(=O)N2CCN(c3ccnc(-c4cccs4)n3)CC2)cc1	.	.	?	/	/	?
CCN1CCN(c2cc(C(C)C)nc3c(-c4ccccc4)c(C)nn23)CC1	?	16.4µM	11.6µM	.	?	20.6µM
COc1ccccc1-n1c(SCC(=O)NCc2ccc3c(c2)OCO3)nc2cc([N+](=O)[O-])ccc21	.	.	4.11µM	.	.	20.6µM
Cc1nn(C)cc1CN1CCCC(C(=O)c2ccc(-c3ccccc3)c(F)c2)C1 (configuration not stated)	?	?	18µM	.	?	18µM
CCCC(=O)OC/C(O)=C(\C#N)c1nc2ccccc2[nH]1	.	.	.	.	.	?
CO[C@H]1O[C@H](C)[C@@H](O)C[C@H]1NC(=O)OCc1ccccc1	.	.	.	.	.	.
O=C(CCCN1C(=O)C(c2ccccc2)Oc2cccnc21)Nc1ccccc1Cl (configuration not stated)	.	.	.	.	.	.
Cc1cccc(Cn2nc(-n3cccc3)c3c(C)cc(C)nc32)c1	.	.	?	.	.	?
COc1ccccc1C(=O)NC(CCSC)C(=O)NCC(c1ccco1)N(C)C (configuration not stated)	.	.	.	.	18µM	.
CSc1cccc(NC(=O)COC(=O)C2CCN(S(=O)(=O)c3ccccc3)CC2)c1	.	.	.	?	.	.
COc1ccc(C2CC=C(C(C)=O)CN2S(=O)(=O)c2ccc(Cl)cc2)cc1 (configuration not stated)	.	?	16.4µM	.	.	16.4µM
Cc1nnc(SCC(=O)N2CCc3ccccc3C2)n1-c1ccccc1	.	.	.	.	.	.
c1ccc2c(Nc3nc(N4CCOCC4)c4ccccc4n3)cccc2c1	20.6µM	14.6µM	13µM	?	?	23.1µM
C[C@H](CO)N1C[C@H](C)[C@H](CN(C)C(=O)c2ccccn2)Oc2cc(C#Cc3ccc(F)cc3)ccc2S1(=O)=O	.	.	21µM	?	.	18µM
Cn1c(CNc2ccccn2)c(C#N)c2ccccc21	.	.	.	.	23.1µM	?
Cc1cc(C)c(S(=O)(=O)Nc2cccc(-c3cn4ccccc4n3)c2)c(C)c1	/	/	18µM	/	/	29µM
